# Compound activity from PubChem BioAssay.
# KB-V1 MDR tox: kills drug-selected multidrug resistant KB-V1 cells; KB-V1 MDR cells viability, CellTiter-Glo, 72 h; Potency, µM (series often up to 46.1 µM), actives largely listed as cytotoxic; 3.4% of 400,000 active; further: on the % scale 0 is the no-effect control and ±100 the full control effect; nearly all actives have a fitted effect of over 60% in size
#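 Potencies derive from concentration-effect curves fitted to normalized luminescence (CellTiter-Glo) of KB-V1 cells treated for 72 h at 37 degrees C in phenol-red-free DMEM containing 10% FBS.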
# KB-3-1 cytotox: kills parental KB-3-1 adenocarcinoma cells; KB-3-1 viability, CellTiter-Glo ATP luminescence, 72 h; Potency, µM (top dose mostly 46.1 µM), hits mostly cytotoxic; 1.4% of 400,000 active; AID 1347075; further: on the % scale 0 is the no-effect control and ±100 the full control effect; nearly all actives have a fitted effect of over 60% in size
#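 Screening of KB-3-1 cells (DMEM, 10% FBS, phenol-red free) ran from lowest to highest compound concentration; after 72 h at 37 °C viability was read luminescently and curves fitted.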
# ALOX12 inh: inhibitors of human 12S-lipoxygenase ALOX12; AID 1671190; Potency, µM (doses to about 108 µM), without a hit: at the top dose activity change, negative = inhibition, usual class: inhibitors; 1.1% of 580,000 active; purified 12hLO, xylenol orange hydroperoxide absorbance; P18054; further: on the % scale 0 is the no-effect control and ±100 the full control effect
# Target sequence (P18054 whole entry, looked up): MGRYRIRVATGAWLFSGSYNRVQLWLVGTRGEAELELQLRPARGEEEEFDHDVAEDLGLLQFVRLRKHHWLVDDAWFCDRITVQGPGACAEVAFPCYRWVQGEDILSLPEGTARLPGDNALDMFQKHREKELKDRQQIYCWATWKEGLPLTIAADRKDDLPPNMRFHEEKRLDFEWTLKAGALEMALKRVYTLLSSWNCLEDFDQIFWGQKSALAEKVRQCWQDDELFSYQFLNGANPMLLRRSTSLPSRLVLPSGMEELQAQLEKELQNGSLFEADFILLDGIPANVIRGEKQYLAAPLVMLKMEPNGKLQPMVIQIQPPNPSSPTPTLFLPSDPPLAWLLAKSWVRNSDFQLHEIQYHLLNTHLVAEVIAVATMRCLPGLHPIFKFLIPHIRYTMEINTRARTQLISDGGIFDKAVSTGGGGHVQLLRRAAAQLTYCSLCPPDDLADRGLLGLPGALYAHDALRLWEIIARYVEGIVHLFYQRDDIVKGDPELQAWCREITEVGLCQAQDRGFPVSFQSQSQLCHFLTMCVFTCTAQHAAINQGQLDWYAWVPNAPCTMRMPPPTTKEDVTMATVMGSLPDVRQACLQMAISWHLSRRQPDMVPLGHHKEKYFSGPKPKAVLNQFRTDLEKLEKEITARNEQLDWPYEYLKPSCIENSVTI
#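 Purified human 12hLO (150 nM final) in 25 mM Hepes, 0.01% Triton X-100, pH 7.0 was preincubated 15 min at room temperature with compound. Then 40 uM arachidonic acid was added, 30 min. Hydroperoxide was read by Fe-XO absorbance ratio 573/405 nm.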
# SW480 rereplic: induces DNA re-replication in SW480 colon adenocarcinoma cells | Potency, µM (highest dose often 46.1 µM), without a hit: at the top dose re-replication activation, actives largely listed as activators | AID 624297 | SW480 DNA re-replication, Hoechst DNA content imaging, 48 h | 1.8% of 340,000 active; further: % of control where 0% means no effect; nearly all actives have a fitted effect of over 55% in size
#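 Hoechst fluorescence of nuclei (405 nm excitation, 500-530 nm emission) measured by plate-scanning imager after 48 hr compound exposure at 37 C; re-replication scored as increased number of nuclei with elevated intensity.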
# MCF10A rerep: DNA re-replication induction in MCF 10a cells; MCF 10A DNA re-replication, Hoechst nuclear intensity, 48 h; Potency, µM (top dose mostly 46.1 µM), without a hit: top-dose activity, positive = re-replication, most hits filed as activators; 2.9% of 350,000 active; further: % of control where 0% means no effect; nearly all actives have a fitted effect of over 50% in size
# PINK1 modulator: PINK1 expression modulation | 0.2% of 410,000 active | PINK1 immunofluorescence, high-content cytometry, 24 h | Potency, µM (doses to about 76.6 µM), without a hit: at the top dose activation (PINK1 increase), usual class: activators; active means well fitted activation curve with a large enough effect; inconclusive means small, poorly fitted or top-dose-only effect; cell line not stated here; further: % of control where 0% means no effect; nearly all actives have a fitted effect of over 65% in size
#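 Compound titrations (5 concentrations, 24 h) on a stable cell line; DMSO and CCCP controls. Endpoint: fixed-cell PINK1 immunofluorescence with mitochondrial, cell and nuclear markers, scanned by microplate cytometer.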
# * marks the source's active call; other numbers are inactive results; i = inactive; ? = inconclusive; nt = no result shown; ! = not active in a repeat; [ ] = another dose, or the depositor's remark. Shown are actives, neighbours in structure and some others; about 5.8% of the full set was active somewhere. Unless noted, the call rests on the fitted dose curve; in most records, active means well fitted curve in the direction sought with a large enough effect; inconclusive means small, poorly fitted or top-dose-only effect, or another doubt; inactive means no such curve, though single readings can be large; an effect the other way counts as inactive or inconclusive. Potency means the concentration at half of the fitted maximal effect.
SMILES,KB-V1 MDR tox,KB-3-1 cytotox,ALOX12 inh,SW480 rereplic,MCF10A rerep,PINK1 modulator
Cc1noc(C)c1CSc1nc2ccccc2c(=O)n1-c1ccc(Cl)cc1,23µM*,?,12%,?,?,2%[38.3 µM]
Oc1ccc(-c2csc(-c3c[nH]c4ccccc34)n2)c(O)c1,?,18µM*,-24%,7%,?,-1%
COc1ccc(-c2csc(NC(=O)c3nn(C)c(=O)c4ccccc34)n2)cc1,nt,nt,33%,nt,nt,nt
COCC1CN(C2CCC2)CC12CCN(C(=O)COc1cccc(C)c1)CC2 (stereo unspecified),nt,nt,6%,nt,nt,nt
O=C(Nc1ccc(Cc2ccncc2)cc1)c1ccc([N+](=O)[O-])o1,i,?,21%,5.2µM*,3.7µM*,0%
O=C(NCC(c1ccco1)N1CCc2ccccc21)C(=O)Nc1ccccc1F (stereo unspecified),16µM*,15µM*,-17%,?,?,?
COCc1c(C(=O)N2CCN(c3ccccc3C)CC2)oc2ccccc12,21µM*,i,118%,2%,17%,3%
CCc1ccc(C(=O)Nc2nc3ccccc3[nH]2)cc1,i,?,3%,?,5%,3%
Clc1cccc(OCCN2CCOCC2)c1,i,i,-6%,1%,2%,-2%
CC(=O)c1cccc(NC(=O)c2cc(-c3ccco3)nc3ccccc23)c1,?,?,28µM*,-20%,0%,9%
Clc1ccc(C(Cn2ccnc2)OCc2ccc(Sc3ccccc3)cc2)c(Cl)c1 (stereo unspecified),nt,nt,-14%[57.4 µM],nt,nt,nt
COc1ccc(C(=O)NC2CCCc3c2cnn3-c2cc(F)cc(F)c2)c(OC)n1 (stereo unspecified),i,i,-19%,-1%,?,2%
CCSc1ccc(-c2nn(-c3ccccc3)cc2/C=C(/C#N)C(=O)NCCCOC)cc1,i,i,-4%,?,15µM*,12%
N#Cc1nc(COc2ccc3c(c2)OCO3)oc1N1CCCCCC1,nt,nt,-11%,nt,nt,nt
CCOC(=O)N1CCN(C(=O)c2ccccc2-c2ccccc2)CC1,4.6µM*,4.6µM*,50%,10µM*,8.2µM*,5%
O=C(O)c1ccccc1-c1c2cc(I)c(=O)c(I)c-2oc2c(I)c(O)c(I)cc12,i,i,35µM*!,-10%,-36%,1%
CCCC(=O)NC(c1cccs1)c1cc([N+](=O)[O-])c2cccnc2c1O (stereo unspecified),?,?,18µM*,?,?,0%
CCOC(=O)c1c(/N=C/N(C)C)sc(C)c1C,i,i,-5%,-7%,1%,-1%
CCCn1c(SCC(=O)N2CCc3ccccc3C2)nc2c1c(=O)n(C)c(=O)n2C,3.7µM*,i,0%,-2%,3%,1%[38.3 µM]
Cc1cc(C(=O)COc2ccccc2C(N)=O)c(C)n1CC1CCCO1 (stereo unspecified),4.6µM*,i,7%,0%,12%,-1%
Cc1cc(N2CCCC(C(=O)Nc3cccc(Cl)c3)C2)n2ncnc2n1 (stereo unspecified),?,i,4%,-1%,1%,0%
CCCOc1ccc(C2C(C(=O)c3ccc(C)o3)=C(O)C(=O)N2Cc2ccco2)cc1OCC (stereo unspecified),i,i,?,-9%,6%,2%
COc1ccc(C)cc1S(=O)(=O)N1CCN(S(=O)(=O)c2cc(C)ccc2OC)CC1,?,i,0%,-3%,-6%,0%
Cc1c(C(=O)CSc2nnc(C3CC3)n2C)sc2ccccc12,nt,nt,16%,nt,nt,nt
Cc1cccc(Nc2nc(N)nc(CN3CCN(c4ccccc4F)CC3)n2)c1,2.3µM*,i,0%,?,?,7%
O=C(CSc1nc2ccccc2s1)NCCc1ccc(F)cc1,nt,nt,6%,nt,nt,nt
CN(C)c1ccc(C=c2c3ccccc3n3c2cc(-c2ccc(Cl)cc2)[n+]3C)cc1,i,7.3µM*,45µM*,?,26%,1%
O=c1ccn(O)cc1[N+](=O)[O-],nt,nt,-19%,nt,nt,nt
